Source: PubChem BioAssay (several laboratories)
An excerpt weighted towards active compounds, which were near 28% of everything screened.
CYP2C19 act: increases human CYP2C19 enzyme activity | P33261 | recombinant CYP2C19, luciferin-H EGE luminescence; hits give high values; 0 = fully inhibited enzyme, 1 = untreated enzyme | activation factor at 5 µM | 96,000 tested, under 10 active | AID 1025;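 active means activation factor of at least 2 at 5 µM in the primary screen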
PLK1 kinase inh: PLK1 (human) kinase inhibition; inhibition, % at 10 µM; P53350; recombinant PLK1 kinase, TR-FRET peptide phosphorylation; 97,000 compounds, 0.53% hits;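 active means inhibition of 50% or more in the single-concentration screen; inactive means inhibition below 50%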
Target sequence (P53350 whole entry, looked up): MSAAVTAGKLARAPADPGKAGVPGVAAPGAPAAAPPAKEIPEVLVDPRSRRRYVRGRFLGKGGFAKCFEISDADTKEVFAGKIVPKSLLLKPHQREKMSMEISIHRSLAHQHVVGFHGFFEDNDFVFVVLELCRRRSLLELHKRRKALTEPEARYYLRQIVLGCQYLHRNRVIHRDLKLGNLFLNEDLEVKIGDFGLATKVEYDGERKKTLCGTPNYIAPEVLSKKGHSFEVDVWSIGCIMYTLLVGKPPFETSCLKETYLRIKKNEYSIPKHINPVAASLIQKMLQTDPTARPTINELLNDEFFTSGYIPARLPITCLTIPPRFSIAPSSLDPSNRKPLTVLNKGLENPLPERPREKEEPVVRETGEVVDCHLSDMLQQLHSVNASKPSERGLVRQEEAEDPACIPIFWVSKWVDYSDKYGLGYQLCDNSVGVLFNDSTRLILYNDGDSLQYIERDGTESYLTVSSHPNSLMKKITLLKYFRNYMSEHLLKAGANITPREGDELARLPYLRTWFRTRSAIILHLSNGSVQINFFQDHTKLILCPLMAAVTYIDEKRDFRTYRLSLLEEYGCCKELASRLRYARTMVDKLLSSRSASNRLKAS
Plk1 PBD FP: blocks phosphopeptide binding to human Plk1 polo box domain; P53350; Plk1 PBD phosphopeptide binding, fluorescence polarization; inhibition, %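 (tested at about 20 µM)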; 97,000 compounds, 0.13% hits; AID 693; in the data active means inhibition above about 34%, passing the limit was not always enough
CYP2C9 inh: human CYP2C9 inhibition. CYP2C9 Supersomes, luciferin-H conversion, luminescence. 96,000 compounds, 20% hits. inhibition, % at 5 µM;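 active means blocking of liver enzyme CYP2C9 beyond about 50% at 5 µM, limit read from the data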
CYP2C9 activ: activators of human CYP2C9; 96,000 compounds, 1.4% hits; activation factor at 5 µM; AID 1024; recombinant CYP2C9, luciferin-H conversion, luminescence; hits give high values; factor 1 = untreated enzyme, 0 = blocked; P11712;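 active means activation factor of 2 or more for CYP2C9 at a 5 µM dose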
CYP2C19 inh: blocks human cytochrome P450 2C19. 96,000 compounds, 21% hits. CYP2C19 Supersomes, luciferin-H EGE luminescence, 30 min. AID 778. inhibition, % at 5 µM;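 active means CYP2C19 inhibition above a set limit at 5 µM in the primary screen, cut at about 50% in these data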
Numbers stand for hits; i = inactive; nt = no result given.

SMILES	CYP2C19 act	PLK1 kinase inh	Plk1 PBD FP	CYP2C9 inh	CYP2C9 activ	CYP2C19 inh
Cc1ccc(S(=O)(=O)/N=C(/Nc2nc(C)cc(C)n2)N2CCOCC2)cc1	i	i	i	i	i	i
CCCCCCNCc1ccc(Br)cc1	i	i	i	i	i	75.4
O=C(NCc1cccs1)Nc1cccs1	i	i	i	i	i	i
CC(C)Oc1cc(NC(=O)CSCC(=O)Nc2cccc(C(F)(F)F)c2)c(Cl)cc1Cl	i	i	i	i	i	i
Cc1ccc(C(=O)Nn2cnnc2)cc1[N+](=O)[O-]	nt	i	i	nt	nt	nt
CCCN(C(=O)c1ccco1)c1nnc(-c2ccncc2)s1	nt	i	i	nt	nt	nt
COc1ccc(/C(O)=C2/C(=O)C(=O)N(CCCN(C)C)C2c2ccccc2)cc1Cl (stereo not given)	i	i	i	i	i	i
CCOc1ccc2[nH]c(S(=O)(=O)CC)nc2c1Cl	i	i	i	i	i	i
COc1ccc(NC(=O)Cn2nnc(-c3ccccc3NC(=O)C3CC3)n2)cc1	i	nt	nt	i	i	94
Cc1ccccc1N1CCN(S(=O)(=O)c2ccccc2)CC1	nt	i	i	nt	nt	nt
O=C(COc1ccc(S(=O)(=O)NC2CCCCC2)cc1)NCc1cccnc1	i	i	i	i	i	i
C=CCn1c(SCC(=O)Nc2sc(C)c(C)c2C(=O)OCC)nnc1-c1sc(N)nc1C	i	i	i	62	i	60
CCCC(=O)Nc1ccc(C(=O)NNC(=O)COc2ccc(Br)c(C)c2)cc1	i	i	i	i	i	i
CCCn1c(N)c(C(=O)CN2CCN(S(=O)(=O)c3cccs3)CC2)c(=O)[nH]c1=O	i	i	i	i	i	i
O=C(Nc1cccc(C(F)(F)F)c1)C1CCCCC1	i	i	i	69	i	87
Cc1ccc(C23CC4CC(CC(NC(=O)NC(C)(C)CO)(C4)C2)C3)cc1	i	i	i	75	i	73
CCC(=O)Nc1ccccc1-c1nnn(CC(=O)N2c3ccccc3CC2C)n1 (stereo not given)	i	i	i	78	i	i
CCC(SC1=Nc2ccccc2C2=NC(CC(C)C)C(=O)N12)C(=O)Nc1ccc2c(c1)OCO2 (stereo not given)	i	i	i	84	i	57
CCc1cccc(NC(=O)CN(C)S(=O)(=O)c2cccc3nsnc23)c1	nt	i	i	nt	nt	nt
CCOC(=O)c1c(C)c(C(=O)Nc2cc(OC)ccc2OC)c(C)n1CC	i	i	i	i	i	61
CC(C)Sc1nc(N2CCCC2)c2c(c1C#N)CC(C)(C)OC2	i	nt	nt	87	i	61
COc1cc2c(C#N)c(N3CCN(C)CC3)nc(N)c2c(N)n1	i	i	i	i	i	i
Cc1cccc(N(CC(O)CON=C2c3ccccc3-c3ccccc32)S(C)(=O)=O)c1 (stereo not given)	i	i	i	99	i	98
O=C(COc1ccc([N+](=O)[O-])cc1)NN=C1CCCC1	i	i	i	i	i	i
Cc1sc2ncnc(SCC(=O)NC3CC3)c2c1C	i	i	i	i	i	i
SMILES	CYP2C19 act	PLK1 kinase inh	Plk1 PBD FP	CYP2C9 inh	CYP2C9 activ	CYP2C19 inh
COc1cccc(C2=CC(c3ccc(N(C)C)cc3)n3nnnc3N2)c1 (stereo not given)	i	i	i	i	i	i
CCCCn1c(NC(C)=O)c(C#N)c2nc3ccccc3nc21	i	i	i	i	i	i
COc1ccc(N2C(=NC(C)=O)SC3CS(=O)(=O)CC32)cc1OC (stereo not given)	i	i	i	i	i	i
COCCn1c(SCc2ccc(C(=O)OC)o2)nnc1-c1c[nH]c2ccccc12	i	59	i	68	i	74
CCc1cc(C(=O)Cc2cnn(-c3ccccc3)c2)c(O)cc1O	i	i	i	i	i	55
Cc1ccc(N2CN=C(c3ccccc3)NC2=S)cc1	i	i	i	76	i	99
Cc1cc(NC(=O)C23CCC(C)(c4nc5cc(Cl)c(Cl)cc5nc42)C3(C)C)no1 (stereo not given)	nt	i	i	nt	nt	nt
COC(=O)Nc1nnc(-c2ccncc2)s1	i	i	i	i	i	i
Cc1ccc(N(CC(=O)NCc2ccco2)S(=O)(=O)c2ccccc2)cc1	i	i	i	92	i	94
CC1Cc2ccccc2N1C(=O)CSc1nnc2sc3ccccc3n12 (stereo not given)	i	i	i	66.7	i	99.9
CC(Sc1nnc2c(n1)C1(C)CCC2C1(C)C)C(=O)Nc1ccccc1 (stereo not given)	i	i	i	i	i	i
O=C(CSc1nc(-c2ccc(F)cc2)cs1)N1CCN(C(=O)c2ccco2)CC1	i	nt	nt	i	i	76
COc1ccc(N(CC(=O)Nc2cc(C)ccc2OC)S(=O)(=O)c2c(C)noc2C)cc1	i	i	i	67	i	64
CCCn1c(N)c(N2CCCCC2)c(=O)n(CC(=O)Nc2ccc(OC(F)(F)F)cc2)c1=O	i	i	i	i	i	i
Cc1ccc(CNc2ccc(Cl)cc2[N+](=O)[O-])cc1	i	i	i	i	i	i
Cc1ccc(C(=O)Nc2cccc(C(=O)NCc3ccccc3)c2)o1	i	nt	nt	88	i	52
Cc1ccc(Cl)cc1NC(=O)COC(=O)C12CC3CC(CC(C3)C1)C2	i	i	i	i	i	i
NC1=NC(c2ccc(Cl)cc2)n2c(nc3ccccc32)N1 (stereo not given)	i	i	i	i	i	88.5
O=C(Cn1c(-c2cscn2)nc2ccccc21)Nc1ccc2ccccc2c1	i	i	i	63	i	i
Cc1cccc(S(=O)(=O)C(C#N)c2nc3ccccc3nc2N2CCCC2)c1 (stereo not given)	i	i	i	i	i	i
Cc1cc(S(=O)(=O)N2CCN(c3ccccc3C)CC2)ccc1F	i	i	i	95	i	97
CCOC(=O)c1ccccc1NC(=O)CSc1nc2ccccc2o1	i	nt	nt	i	i	i
Cc1[nH]n(C(C)(C)C)c(=O)c1Sc1ccc(Cl)cc1	i	i	i	54	i	54
CN1CCN(c2ccc([N+](=O)[O-])cc2NC(=O)c2ccccc2Cl)CC1	i	i	i	i	i	i
COCCn1c(COc2ccc(OC)cc2)nc2ccccc21	i	i	i	i	i	92.0
SMILES	CYP2C19 act	PLK1 kinase inh	Plk1 PBD FP	CYP2C9 inh	CYP2C9 activ	CYP2C19 inh
COc1cc(/C=N/N(C)c2ccccc2)cc(Cl)c1O	i	i	i	58.0	i	52.2
Cc1ccc2nc3ccc(N4CCCCCCC4)nn3c(=O)c2c1	i	i	i	70	i	64
O=C(Cn1nc(-c2ccccc2)c2ccccc2c1=O)Nc1ccccn1	i	i	i	i	i	i
COC(=O)c1c(C)oc2ccc(N(C(=O)c3ccncc3)S(=O)(=O)c3ccc(C)cc3)cc12	i	i	i	98.5	i	100.0
CCCCCCNc1nc(NCc2ccco2)nc(OCC)n1	i	i	i	79	i	71
CN(C)CC(=O)c1ccc(-c2ccccc2)cc1	i	i	i	i	i	i
CCOC(=O)Cn1nnc2c(sc3nc4c(c(-c5ccccc5)c32)CCC4)c1=O	i	i	i	i	i	i
Cc1ccc(CN2CCNC2=O)cc1	i	i	i	i	i	i
CCOC(=O)C1=C(N)n2c(s/c(=C\c3cccnc3)c2=O)=C(C(=O)OC)C1c1cccnc1 (stereo not given)	nt	i	i	nt	nt	nt
O=C(c1cccs1)N1CCC(c2nc3c(nnn3Cc3ccccc3)c(=O)[nH]2)CC1	i	i	i	59.0	i	i
COc1cccc(-c2cc(C(=O)NCCc3ccccc3)no2)c1	i	i	i	i	i	i
